12-LOX inh – ALOX12 (human) lipoxygenase inhibition. Potency, µM (doses to about 108 µM), usual class: inhibitors. 1.1% of 580,000 active. P18054. purified 12hLO, xylenol orange hydroperoxide absorbance
Target sequence (P18054 whole entry, looked up): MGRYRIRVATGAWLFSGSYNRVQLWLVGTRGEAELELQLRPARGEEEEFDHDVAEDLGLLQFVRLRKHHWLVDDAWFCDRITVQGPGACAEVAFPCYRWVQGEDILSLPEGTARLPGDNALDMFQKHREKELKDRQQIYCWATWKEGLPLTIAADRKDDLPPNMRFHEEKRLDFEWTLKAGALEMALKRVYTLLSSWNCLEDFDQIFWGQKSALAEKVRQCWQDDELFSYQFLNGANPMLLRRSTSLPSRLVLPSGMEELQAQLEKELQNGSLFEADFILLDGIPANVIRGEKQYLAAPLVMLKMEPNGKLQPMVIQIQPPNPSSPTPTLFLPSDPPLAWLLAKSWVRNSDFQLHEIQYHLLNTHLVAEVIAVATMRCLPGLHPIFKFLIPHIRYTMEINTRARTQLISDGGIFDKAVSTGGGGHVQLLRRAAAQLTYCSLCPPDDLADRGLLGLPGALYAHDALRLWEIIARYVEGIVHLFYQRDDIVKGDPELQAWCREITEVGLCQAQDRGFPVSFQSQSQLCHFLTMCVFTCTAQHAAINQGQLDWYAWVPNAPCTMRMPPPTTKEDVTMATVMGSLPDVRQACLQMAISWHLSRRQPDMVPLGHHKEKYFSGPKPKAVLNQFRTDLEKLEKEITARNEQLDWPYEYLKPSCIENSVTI
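Hydroperoxide product was detected by ferrous iron/xylenol orange as the 573 to 405 nm absorbance ratio. Arachidonic acid at 40 uM (final) was turned over for 30 min at room temperature by 150 nM human 12hLO, pH 7.0 Hepes buffer, after 15 min compound preincubation.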
Sfp inh – inhibitors of Bacillus subtilis Sfp phosphopantetheinyl transferase; 3.5% of 310,000 active; Potency, µM, actives largely listed as inhibitors; Q9F4F7; Biochemical Sfp PPTase activity, qHTS;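 also: the enzyme is Sfp with the accession as filed and its product quenches rhodamine fluorescence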
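Compounds were incubated with enzyme (final 15 nM) for 15 min at room temperature before substrate addition started the reaction. Fluorescence at 525 nm excitation, 598 nm emission was recorded immediately and after 30 minutes.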
G9a block – blocks human histone lysine methyltransferase G9a. Q96KQ7. G9a H3K9 monomethylation, AlphaScreen, 2 h. Potency, µM (titrated, usually from 102 µM), actives largely listed as inhibitors. 8.8% of 350,000 active; also: nearly all actives have a fitted effect of over 75% in size
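Chemiluminescent proximity detection of H3K9 monomethylation, read after 10 min bead incubation in the dark. Reaction: 20 nM G9a, 500 nM biotin-H3K9 peptide, 20 uM SAM cofactor, 2 h, room temperature, following 15 min enzyme-compound preincubation.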
Glioma ERSR ind – ER stress response induction in glioma; U87-MG GRP78 promoter luciferase reporter, 16 h; Potency, µM, hits mostly activators; 0.02% of 420,000 active; also: series mostly up to about 76 µM; nearly all actives have a fitted effect of over 35% in size
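Stably transfected U87-MG glioma cells carrying a GRP78-based luciferase sensor; 16 h compound incubation. Luminescence end-point read 10 min after Bright-Glo addition at room temperature.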
VDR inh – inhibitors of human vitamin D receptor | Potency, µM, actives largely listed as inhibitors | VDR-SRC2-3 peptide fluorescence polarization, 2 h | AID 504847 | 0.93% of 400,000 active
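Two reagent solutions held at 4 deg C in the dark were dispensed, compounds pinned at 23 nl, and the mixture incubated 2 h at room temperature. Read-out: fluorescence polarization of VDR–SRC2-3 peptide binding.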
A number is an active result; 0 = inactive; ? = inconclusive; - = no result shown; ! = not confirmed by another sample; [ ] = another dose, or the depositor's remark. This is one part of a sample in which hits are shown more often than they occur. Calls follow the shape of the dose curve; as a rule, active = well fitted curve in the direction sought with a large enough effect; inconclusive = small, poorly fitted or top-dose-only effect, or another doubt; inactive = no such curve, though single readings can be large; an effect the other way counts as inactive or inconclusive.

SMILES	12-LOX inh	Sfp inh	G9a block	Glioma ERSR ind	VDR inh
Cc1cccc(CS(=O)(=O)c2cn(CC(=O)N3CCOCC3)c3ccccc23)c1	0	50µM	10µM	0	0
COc1ccc(CNC(=O)c2cc3ccccc3[nH]2)cc1	0	-	-	-	-
COc1cc(C(=O)O/N=C(\C)c2ccc(Cl)cc2)cc(OC)c1OC	0	-	-	-	-
COc1ccccc1CNC[C@@H]1C=C(C)[C@H](Cc2nc3c(C)cccc3[nH]2)C[C@H]1C(C)C	56µM	-	-	-	-
O=C(OCCCCN1C(=O)c2ccccc2C1=O)c1n[nH]c2ccccc12	0	0	50.1µM	0	0
CC(=O)N1N=C(c2ccco2)CC1c1cccs1 (configuration not stated)	0	?	?	0	0
Cc1cnc2c(S(=O)(=O)N(CC(C)C)C3CC3)cccc2c1	0	-	-	-	-
CCCCn1c(=O)[nH]c(=O)c2c1nc(COC(=O)C1CC1)n2CC	0	-	-	-	-
CCN(CC)S(=O)(=O)c1cccc(-c2csc(C)n2)c1	0	0	0	0	0
O=C(Cn1cnc2sc(-c3ccccc3)cc2c1=O)NCc1ccco1	0	31.6µM	12.6µM	0	?
COc1ccc(NS(=O)(=O)c2cc(OC)ccc2NC(=O)c2cc(C)oc2C)cc1	35.5µM	0	79.4µM	0	0
CSCC[C@@H](C(=O)NCc1cccs1)N1Cc2ccccc2C1=O	0	0	50.1µM	0	0
COc1ccc(-c2noc(CN(C(=O)Nc3cccc4ccccc34)C(C)C)n2)cc1	0	-	-	-	-
O=C(CCc1ncc(-c2ccc(F)cc2F)o1)NCc1ccc2c(c1)OCO2	0	-	-	-	-
Cc1cccc(N(Cc2ccccc2)C(=O)CCl)c1	?	0	0	0	0
Cc1ccc(NC(=O)C2CCCCC2)cc1C	0	-	0[12.7 µM]	0	0
CN(C)C1(C#CCCCCC#CC2(N(C)C)CCCCC2)CCCCC1	0	-	-	-	-
N#Cc1cc(N)c(Nc2ccccc2)cc1C#N	0	0	0	0	0
O=C(Nc1ccccc1)Nc1cc(S(=O)(=O)N2CCOCC2)ccc1N1CCCC1	?	?	?	0	0
CC(C)(CO)NCc1ccc(Br)cc1	0	0	0	0	28µM
Cc1cc(C(=O)COC(=O)C2=NNC(=O)CC2)c(C)n1-c1ccc(OC(F)F)cc1	?	0	50µM	0	0
CC(=O)c1ccc(NC(=O)c2cccc(N3C(=O)c4ccccc4C3=O)c2)cc1	-	0	79µM	0	0
O=C(Cn1cnc2cc([N+](=O)[O-])ccc2c1=O)Nc1ccc2c(c1)OCO2	?	0	39.8µM	0	0
Cc1ccc(-c2[nH]ncc2C=O)cc1C	0	-	-	-	-
CC(C)Cc1ccc(CN2C(C)C(=O)N(Cc3cn(Cc4ccco4)nn3)CCS2(=O)=O)cc1 (configuration not stated)	14µM	-	-	0	-
SMILES	12-LOX inh	Sfp inh	G9a block	Glioma ERSR ind	VDR inh
CN1CCC(C(=O)N2Cc3ccccc3CC3(CCN(Cc4ccncc4)C3)C2)CC1 (configuration not stated)	0[6.33 µM]	-	-	-	-
CCSc1nc2c(c(=O)[nH]c(=O)n2C)n1CCCc1ccccc1	0	-	-	-	-
C#CCN(CC(=O)NC(=O)NCC=C)C1CCc2ccccc21 (configuration not stated)	0	-	-	-	-
O=C(O)C(c1c[nH]c2cc(Cl)ccc12)N1CCN(CCOc2ccc(Cl)cc2)CC1 (configuration not stated)	35µM	-	-	-	-
COc1ccc(CC(C(=O)Nc2ccc(OC)cc2)c2nn[nH]n2)cc1 (configuration not stated)	4.5µM	0	-	0	0
COc1ccc(S(=O)(=O)N2CCN(Cc3ccc(OC)c(OC)c3)CC2)cc1	0	0	-	0	0
COc1cccc(CN2CCCC(c3nc(C(C)C)no3)CCNC(=O)CC2)c1 (configuration not stated)	0	-	-	-	-
CS(=O)(=O)Nc1ccc(-c2csc(NC3CC3)n2)cc1	10µM	-	-	-	-
N#CC1=C(SCc2ccccc2)NC(=O)CC1c1ccco1 (configuration not stated)	?	45µM	?	0	0
CNC(=O)c1cc(Cl)c(OC)c(OC)c1	?	45µM	7.9µM	0	0
CCOC(=O)c1c(CSc2ccc(C)cc2)n(C)c2cc(Br)c(O)c(CN(C)C)c12	?	56µM	8.9µM	0	0
CCC(CC)c1nnc(NC(=O)Cc2ccccc2[N+](=O)[O-])s1	0	0	39.8µM	0	0
Nc1cccc(C2=Nc3cccc4cccc(c34)N2)c1	0	0	25µM	0	0
COc1cc2[nH]c(=S)nc(NC3CCCC3)c2cc1OC	-	0	32µM	-	-
O=C(c1ccco1)N(CCC(c1ccccc1)c1ccco1)Cc1ccco1 (configuration not stated)	18µM	?	?	0	?
CN(C)S(=O)(=O)c1ccc2oc(SCCOc3cccc(Br)c3)nc2c1	0	-	-	-	-
c1ccc(-c2cc(-c3nn4c(-c5ccco5)nnc4s3)c3ccccc3n2)cc1	-	?	?	0	0
Cc1nn(-c2ccccc2)nc1C(=O)c1c(C)[nH]n(-c2ccccc2)c1=O	0	0	-	0	0
C=C1C(=O)O[C@@H]2[C@@H]1CC/C(C)=C\CC[C@@]1(C)O[C@H]21	-	0	0[12.7 µM]	0	?
CN(C(=O)c1cn(C)c2ccccc12)C1CCS(=O)(=O)C1 (configuration not stated)	0	-	-	-	-
O=CN1CCCN(C(=O)CC2C(=O)NCCN2Cc2cccc(Oc3ccccc3)c2)CC1 (configuration not stated)	0	0	44.7µM	0	0
CCOC(=O)c1c(NC(=O)COc2ccccc2)sc(C(C)=O)c1C	0	-	13µM	0	0
C=CCc1ccccc1OCC(O)CNC (configuration not stated)	0	0	50µM	0	0
O=C(Nc1ccc(NS(=O)(=O)c2ccc(F)cc2)cc1)c1cncn1-c1ccccc1	0	-	-	-	-
COc1cc(/C=N/Nc2nncn2N)ccc1OCc1c(C)no[n+]1[O-]	?	70.8µM	-	0	0
SMILES	12-LOX inh	Sfp inh	G9a block	Glioma ERSR ind	VDR inh
COc1cccc(C(=O)NCC(c2ccc3c(c2)OCO3)N2CCN(c3ccc(F)cc3)CC2)c1 (configuration not stated)	0	-	45µM	0	0
O=C(CSc1n[nH]c(-c2cccnc2)n1)Nc1ccccc1	0	0	0	0	0
CC(c1nc2ccccc2s1)N(C)C(=O)c1cccc(S(=O)(=O)Nc2ccccc2F)c1 (configuration not stated)	0	-	-	-	-
c1cc2c3c(cccc3c1)/C(=N/OCC1CO1)C2 (configuration not stated)	0	-	-	-	-
CCOC(=O)N1CCN(Cc2nc3cc([N+](=O)[O-])ccc3n2C)CC1	0	0	0	0	0
Cc1ccc(/C=C/C(=O)OCC(=O)NCc2ccccc2)o1	0	-	45µM	0	0
COc1ccccc1-n1cc(-c2ccc(Cl)cc2)[nH]c1=O	0	0	56µM	0	0
COc1ccc(CCN2CCC(CN(C)Cc3nc(C(C)C)cs3)CC2)cc1	0	-	-	-	-
COc1cc(CC(=O)NC2CCCCCCC2)cc(OC)c1OC	0	-	-	-	-
Cc1cccc(NC(=O)CSc2nc(=O)n3ccccc3n2)c1C	0	-	0	0	0
CC(=O)Nc1ccc(S(=O)(=O)N2CCN(C(C)CCc3ccccc3)CC2)cc1 (configuration not stated)	5.6µM	0	7.1µM	0	0
CCc1cccc(NC(=O)CCS(=O)(=O)c2ccc3nc(C)sc3c2)c1	?	-	11µM	0	0
CC(C)NC(=O)N1CCCC(Cn2c(C3CC3)nc3cccnc32)C1 (configuration not stated)	0	-	-	-	-
Cc1ccc([C@H]2N[C@]3(CCCN(Cc4cccn4C)C3=O)[C@H]3C(=O)N(Cc4ccccc4)C(=O)[C@@H]23)cc1	?	-	-	0	-

Assay outcomes: PubChem, National Center for Advancing Translational Sciences (NCATS)
